Experimental data: PubChem BioAssay (EPA / NIEHS)
Active and inactive are the calls of the source. Rule for the calls: active = hit-call score of the fitted dose curve at least 0.9, where 1 is the maximum; inactive = score below 0.9.

test: BSK_4H_SRB: Viability Assessment in the BioMAP Diversity Plus: 4H Assay (AID 2283027); details: primary human endothelial cells (HUVEC);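 note: cells exposed to compound for 24 h before staining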;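 for AC50: curves fitted both ways versus DMSO so AC50 may be loss or gain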
Experimental: BSK_4H is a cell-based, multiplexed-readout assay that uses umbilical vein endothelium, a human vascular primary cell, with measurements taken at 24 hours after chemical dosing in a 96-well plate.BSK_4H_SRB is an assay component measured in the BSK_4H assay. It measures […] related to cell death using Sulforhodamine staining technology.Data from the assay component BSK_4H_SRB was analyzed into 1 assay endpoint. This assay endpoint, BSK_4H_SRB, was analyzed with bidirectional fitting relative to DMSO as the negative control and baseline of activity. Using a type of viability reporter, gain or loss-of-signal activity can be used to understand changes in the signaling. Furthermore, this assay endpoint can be referred to as a primary readout, because this assay has produced multiple assay endpoints where this one serves a signaling function. To generalize the intended target to other relatable targets, this assay endpoint is annotated to the cell morphology intended target family, where the subfamily is cell conformation.
The levels of cell surface (or secreted, indicated by the prefix "s") biomarker endpoints were measured by ELISA. Overt cytotoxicity to cells in confluent adherent cultures (all systems other than the BT system) was assessed by measuring total protein levels using sulforhodamine B (SRB) staining in parallel cultures at the time of biomarker measurements, indicated as SRB endpoints. For proliferation assays for adherent cell types, individual cell types are cultured at sub-confluence and relative cell numbers quantified by SRB staining at time points optimized for each system (48 h: 3C and CASM3C systems; 72 h: BT and HDF3CGF systems; 96 h: SAg system). SRB was performed by staining cells with 0.1% SRB after fixation with 10% TCA and reading wells at 560 nm.Viability and proliferation of PBMC (T cells) was quantified by Alamar Blue reduction for the SAg and BT systems. For PBMC viability (referred to as PBMC Cytotoxicity within the assay endpoint names), cells were plated (75,000/well in a 96-well plate) and then chemical samples added for 1 h before addition of activators, SEB and TSST-1 (20 ng/mL final concentration each). Cells were incubated for 90 h. Then, Alamar Blue (20 uL/well) (Invitrogen, Cat DAL1100) was added for 6 h, and the plates were read with a fluorescence microplate reader at 546/580 nm (excitation/emission). For PBMC proliferation, cells were plated and activated as above but incubated for only 16 h prior to addition of Alamar Blue. Plates were read after 6 h.

| Structure (SMILES) | outcome | AC50 |
| --- | --- | --- |
| Cn1cnc([N+](=O)[O-])c1Sc1ncnc2nc[nH]c12 | inactive | – |
| Cc1ccc(N)cc1O | inactive | – |
| Nc1nc2ncc(CNc3ccc(C(=O)N[C@@H](CCC(=O)O)C(=O)O)cc3)nc2c(=O)[nH]1 | inactive | – |
| CC(C)=CCCC(C)CCO (stereo not given) | inactive | – |
| Cc1[nH]cnc1C[C@H]1CCc2c(C)c3ccccc3n2C1=O | – | 24 µM (active) |
| CCOCCO | inactive | – |
| O=C(CCCCCCCCc1cccnc1)N1CCC(C=C(c2ccccc2)c2ccccc2)CC1 | – | 13.1 µM (active) |
| Cn1c(=O)cc(Oc2ccc(F)cc2F)c2cnc(NCC(C)(C)O)nc21 | inactive | – |
| CC/C(=C\C(=N/O)C(N)=O)C(C)[N+](=O)[O-] (stereo not given) | inactive | – |
| CC(=O)OC[C@H]1O[C@@](COC(C)=O)(O[C@H]2O[C@H](COC(C)=O)[C@@H](OC(C)=O)[C@H](OC(C)=O)[C@H]2OC(C)=O)[C@@H](OC(C)=O)[C@@H]1OC(C)=O | inactive | – |
| CCCCCCCCCCCCCCCO | – | 36.1 µM (active) |
| CNS(=O)(=O)c1cc(C(=O)N2CCC(CCN3C4CCC3CC(n3c(C)nc5ccccc53)C4)(c3cccc(F)c3)CC2)c(Cl)cc1F (stereo not given) | – | 11.8 µM (active) |
| CC(C)=CCCC(C)=CC=O | inactive | – |
| COC(=O)CC(=O)OC | inactive | – |
| CC[C@H]1OC(=O)[C@H](C)[C@@H](O[C@H]2C[C@@](C)(OC)[C@@H](O)[C@H](C)O2)[C@H](C)[C@@H](O[C@@H]2O[C@H](C)C[C@H](N(C)C)[C@H]2O)[C@](C)(O)C[C@@H](C)C(=O)[C@H](C)[C@@H](O)[C@]1(C)O | inactive | – |
| COCCOCCOCCOC | inactive | – |
| O=C(O)CC(O)C(=O)O (stereo not given) | inactive | – |
| C1=CCCC=CCCC=CCC1 | inactive | – |
| O=C1CCC(N2C(=O)c3ccccc3C2=O)C(=O)N1 (stereo not given) | inactive | – |
| CCc1cc(SCc2sc(-c3ccc(C(F)(F)F)cc3)nc2CN2CCN(c3ccc(OC)cc3)CC2)ccc1OCC(=O)O | – | 11.8 µM (active) |

| Structure (SMILES) | outcome | AC50 |
| --- | --- | --- |
| COc1ccc(-n2nc(C(F)F)cc2-c2ccc(S(C)=O)cc2)cc1 (stereo not given) | inactive | – |
| COCCOc1cc2cc(C(=O)NC3CCN(C(C)C)CC3)n(CC(=O)Nc3ccc(Cl)cn3)c2cn1 | inactive | – |
| CCC(C)(C)C(=O)O[C@H]1C[C@@H](C)C=C2C=C[C@H](C)[C@H](CC[C@@H]3C[C@@H](O)CC(=O)O3)[C@H]21 | – | 10.1 µM (active) |
| CC(=O)OCCC(C)C | inactive | – |
| Nc1ccc(Nc2ccccc2)cc1 | inactive | – |
| CCCC(=O)OCC | inactive | – |
| CC1(C)C(=O)N(Br)C(=O)N1Br | inactive | – |
| O=C(NS(=O)(=O)/C=C/c1ccccc1)c1ccc(F)cc1Cl | inactive | – |
| CC(C)CCCCCCOC(=O)c1ccc(C(=O)OCCCCCCC(C)C)c(C(=O)OCCCCCCC(C)C)c1 | inactive | – |
| CC1=CC(=O)CC(C)(C)C1 | inactive | – |
| CN(C)c1ccc(Cc2ccc(N(C)C)cc2)cc1 | inactive | – |
| CCCCCCCCO | inactive | – |
| CC[C@H]1CC[C@H](NCc2cc3c(cc2OC)[C@H]2C[C@H]2C(=O)N3C)[C@H](c2ccccc2)N1 | inactive | – |
| CCOCCOCCOCCO | inactive | – |
| CCOC(=O)CC(CC(=O)OCC)(OC(C)=O)C(=O)OCC | inactive | – |
| NC(=O)NO | inactive | – |
| O=C1OC(=O)C2C3C=CC(C3)C12 (stereo not given) | inactive | – |
| O=P(OC(CCl)CCl)(OC(CCl)CCl)OC(CCl)CCl | inactive | – |
| Clc1nc(Cl)c(Cl)c(Cl)c1Cl | inactive | – |
| CCOC(=O)c1ccc(C2CCC(NC[C@H](O)COc3ccc(O)c(NS(C)(=O)=O)c3)CC2)cc1 (stereo not given in full) | – | 27.5 µM (active) |
